Screening data: PubChem, several laboratories
This is a sample that favours compounds with a hit; in the whole collection about 4.7% have one here.
PfHsp90 set2 = reduces growth (ATP signal) of yeast expressing P. falciparum Hsp90; S. cerevisiae expressing PfHsp90, BacTiter-Glo ATP, 48 h; yeast lacking PDR1 and PDR3 efflux regulators; inhibition, % at 9.4 µM; 310,000 tested, 0.32% active; AID 504621;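 active = every replicate shows inhibition above about 80%, whatever the replicate mean, limit read from the data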;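 also: 0% = DMSO neutral controls and 100% = 20 µM radicicol positive controls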
tim23-1 inh = growth inhibitors of tim23-1 mutant yeast | S. cerevisiae tim23-1 growth, BacTiter-Glo luminescence, 24 h | inhibition, % at 20 µM | 330,000 tested, 1.3% active | AID 463212;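 active = growth inhibition of the mutant yeast at or above 50%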;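 also: temperature-sensitive mutant grown at 25 °C; plate controls were DMSO-treated mutant yeast for no effect and medium wells lacking yeast for full effect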
SKKanGAS inh = inhibitors of SKKanGAS S. pyogenes growth in kanamycin (SK-promoter or general growth effect); 300,000 tested, 1.3% active; BacTiter-Glo, 6 h; inhibition, % at 7.5 µM; AID 1662;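 active = mean replicate score, as percent of positive control median, at least 50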;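 also: strain carries kanamycin resistance gene driven by streptokinase promoter and grows in 40 µg/ml kanamycin; loss of luminescence reflects streptokinase promoter inhibition or plain growth inhibition; 0% = median of DMSO wells and 100% = positive control at its reference dose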
tim10-1 inh = growth inhibitors of tim10-1 mutant yeast | S. cerevisiae tim10-1 ts strain growth, BacTiter-Glo, 24 h | inhibition, % at 20 µM | 330,000 tested, 2.2% active | AID 463190;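 active = inhibition of at least 40%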;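 also: mutant grown at 25 °C; 0% = DMSO wells with yeast and 100% = wells holding no yeast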
TIM10 inh = inhibits growth of TIM10 yeast strain; S. cerevisiae TIM10 strain growth, BacTiter-Glo luminescence, 24 h; 330,000 tested, 1.4% active; inhibition, % at 10 µM;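 active = inhibition of 40% or more at the single tested concentration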;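 also: wild-type TIM10 isogenic control strain grown at permissive 25 °C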
EBI2 block = EBI2 (human) antagonism; 360,000 tested, 0.81% active; EBI2 beta-arrestin recruitment, luminescence, 7a,25-OHC stimulated; inhibition, % at 5 µM; P32249; in the data active = inhibition above about 38%;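 also: enzyme fragment complementation signal reports receptor beta-arrestin coupling in cells; 0% = agonist plus DMSO wells and 100% = wells without agonist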
Target sequence (P32249 whole entry, looked up, the tested form may be a part): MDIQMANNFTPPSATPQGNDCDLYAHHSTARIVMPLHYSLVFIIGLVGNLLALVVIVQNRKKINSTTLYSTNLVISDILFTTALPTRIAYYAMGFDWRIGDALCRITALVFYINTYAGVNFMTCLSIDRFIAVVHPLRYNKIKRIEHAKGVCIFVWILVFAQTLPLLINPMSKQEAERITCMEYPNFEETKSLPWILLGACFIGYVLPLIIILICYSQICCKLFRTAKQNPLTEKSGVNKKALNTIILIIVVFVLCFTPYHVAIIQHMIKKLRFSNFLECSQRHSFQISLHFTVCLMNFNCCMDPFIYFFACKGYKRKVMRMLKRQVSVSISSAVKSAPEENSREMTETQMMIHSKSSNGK
tim10-1 conf = confirmation of tim10-1 mutant yeast growth inhibitors | shares compounds with tim10-1 inh | S. cerevisiae tim10-1 ts strain growth, BacTiter-Glo, 24 h | inhibition, % at 20 µM | 7,400 tested, 56% active;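 active = inhibition of yeast growth at or above a set limit in either of two repeat tests at 20 µM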;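 also: tim10-1 mutant grown at permissive 25 °C to find synthetic lethal compounds; 0% = DMSO yeast wells and 100% = medium wells without yeast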
* = called active by the depositor; · = not tested or not shown.

SMILES	PfHsp90 set2	tim23-1 inh	SKKanGAS inh	tim10-1 inh	TIM10 inh	EBI2 block	tim10-1 conf
CC(=O)Nc1ccc(OCC(=O)N(CC(C)C)C2CCS(=O)(=O)C2)cc1 (centres undefined)	-22	-10	3	15	-3	-7	·
Cc1cccc2nc(-c3cccnc3)c(NCCC(C)C)n12	-61	40	4	46*	23	9	40*
O=C(CC[C@H]1O[C@@H](n2ccc(=O)[nH]c2=O)[C@H](O)[C@@H]1O)N[C@H](Cc1ccccc1)C(=O)NCc1cccs1	·	·	·	·	·	1	·
CCCCCCCC(=O)N/N=C/c1ccc(Br)cc1	-19	22	·	54*	32	15	6
CCOC(=O)n1c(=O)n(Cc2ccccc2Cl)c2ccccc21	-16	48	2	43*	20	-3	33*
Fc1ccc(NC(=S)Nc2ccccc2N2CCOCC2)cc1Cl	-25	32	-2	44*	9	6	39*
O=C(NCCNC(=O)c1ccccc1Br)c1cccnc1	-21	4	-3	7	19	-10	·
Cc1c(C=O)c2ccccc2n1CC(=O)N1CCc2ccccc2C1	43	8	-1	10	4	-8	·
COc1ccc(C(=O)Nc2ccc(Cl)c(S(=O)(=O)Nc3ccccc3OC)c2)cc1	-22	44	15	41*	16	2	28
CCCOc1ccc(C(=O)C(c2ccccc2)N2CCOCC2)cc1 (centres undefined)	2	-9	2	-2	-18	9	·
CN(C)CCCN(C(=O)c1ccc2c(c1)CCCC2)c1nc2cc3c(cc2s1)OCO3	18	17	3	42*	17	4	25
COCCN(Cc1ccccc1)C(=S)Nc1ccc(OC(F)F)cc1	12	30	-1	43*	23	17	26
CN1/C(=C\C(=O)c2ccco2)c2ccccc2CC1(C)C	-13	30	0	47*	1	1	16
Cc1ccc2oc(C(=O)N(Cc3ccc(N(C)C)cc3)CC3CCCO3)c(C)c2c1 (centres undefined)	-4	37	-2	40	1	14	-11
O=C(Nc1ccccc1)N1CCCC(c2nc(-c3ccc(F)cc3)no2)C1 (centres undefined)	6	21	-6	21	9	6	·
C=CCn1c(-c2cccc3ccccc23)n[nH]c1=S	7	22	-4	28	36	13	·
CCCCn1c(N)c(N(CC(C)C)C(=O)COC(=O)C2(c3ccccc3)CC2)c(=O)[nH]c1=O	·	7	-5	-1	3	6	·
O=C(CCN1C(=O)/C(=C/c2ccccc2)SC1=S)N1CCCCCC1	-5	50	1	44*	33	0	36*
O=C(c1ccco1)N1N=C(c2cccs2)CC1c1ccco1 (centres undefined)	1	37	-11	41*	20	-16	10
CN(C)c1ccc(C(=O)c2ccc(O)cc2O)cc1	-10	49	-1	41*	20	-18	27
COc1ccc(NC(=O)c2cccs2)cc1	-1	10	2	-16	3	2	·
Cc1ccc(SCCNC(=S)Nc2cc(C)ccc2C)cc1	5	14	29	43*	32	12	12
Cn1c(=O)c2cn3ncccc3c2n(C)c1=O	·	·	6	·	·	·	·
Cc1ccc(NC(=O)COc2ccc(Cl)cc2Cl)cc1S(=O)(=O)N1CCOCC1	-1	36	·	49*	33	0	20
CC(C)Nc1nc(-c2ccccc2)nc(-n2ccnc2)n1	·	34	13	41*	29	2	14
SMILES	PfHsp90 set2	tim23-1 inh	SKKanGAS inh	tim10-1 inh	TIM10 inh	EBI2 block	tim10-1 conf
CC(C)(C)C(=O)/C=c1\[nH]c(=O)/c(=C\c2ccccc2F)s1	-9	-1	18	14	27	8	·
O=C(c1cc(C2CC2)nn1-c1ccccc1)N1CCN(c2ccccn2)CC1	-23	30	·	42*	13	-1	4
Cc1nn(CCC(=O)N2CCN(S(=O)(=O)c3ccccc3)CC2)c(C)c1C	9	13	1	13	0	-2	·
O=C(Oc1cc2oc(=O)c3c(c2cc1Cl)CCCC3)c1cccs1	-4	31	31	43*	23	-20	17
COc1ccc(CCNC(=S)NC(=O)c2cc(OC)c(OC)c(OC)c2)cc1OC	-21	-3	4	7	-5	-1	·
CC(C)(C)C(=O)OCc1nc(-c2ccc(Cl)cc2)cs1	-17	23	19	45*	24	23	42*
COc1ccc(-c2nc(-c3ccccn3)no2)cc1	86*	46	·	49*	36	-23	56*
COc1ccc(S(=O)(=O)NCC2CCCO2)cc1NC(=O)c1ccccc1F (centres undefined)	13	7	-2	-5	-16	1	·
FC(F)(F)c1cnc(COc2ccc(Cl)cc2Cl)c(Cl)c1	9	12	14	2	-14	5	·
Cc1c(CCO)c(=O)[nH]n1C(=O)c1ccc(F)cc1	2	12	15	26	2	3	·
CSC1=NC(C)(C)C=C(/C=C/c2c(Cl)cccc2Cl)N1	-9	36	9	44*	36	-21	25
CCCn1c(=O)c(C(=O)NCc2cccnc2)c(O)c2ccccc21	17	20	9	28	28	4	·
C/C(=N\Nc1cc(C(F)(F)F)ccc1Cl)c1ccccc1O	13	25	15	47*	33	14	38*
O=C1N=C(N2CCCCC2)S/C1=C\c1ccncc1	9	18	-7	13	10	2	·
Cc1cccc(N2CCN(C(=O)c3ccc4nc[nH]c4c3)CC2)c1C	-30	36	2	35	35	-64	·
CCCOc1ccc(CNC(=S)Nc2ccccc2)cc1Cl	-34	36	-3	43*	23	0	23
CC(C)(C)c1ccc(C(=O)Nc2ccc(O)c3c(=O)cc(-c4ccccc4Cl)oc23)cc1	4	-6	10	-22	-2	-13	·
CCOC(=O)c1c(C)[nH]c(C)c1C(=O)COC(=O)c1cc2ccccc2cc1O	-8	21	14	47*	18	18	18
O=C(/C=C/c1cccc([N+](=O)[O-])c1)NCCSCc1ccc(Cl)cc1	8	28	5	45*	25	22	22
Cc1ccc(O)c(C2=Nc3ccccc3N=C(c3cccc([N+](=O)[O-])c3)C2)c1	-10	3	6	40*	14	5	18
COc1ccc(COC(=O)c2ccc(Br)c(S(=O)(=O)N3CCOCC3)c2)cc1F	-1	3	-1	16	10	33	·
